Laboratory results: PubChem BioAssay AID504848 (National Center for Advancing Translational Sciences (NCATS), 2011)
In all, about 2,300 compounds went through this assay and about 1,400 (61%) were called active. About 29% were inconclusive and are not listed. The call rests on the fitted dose curve; in most records, active means well fitted inhibition curve with a large enough effect; inconclusive means small, poorly fitted or top-dose-only effect, or effect the other way; inactive means no such curve, though single readings can be large or run the other way. The set was probably picked from earlier hits. The list shows a part of the results.

Test: Confirmation screen for delayed death inhibitors of the malarial parasite plastid, 96 hour incubation; further: nearly all actives have a fitted effect of over 60% in size
Conditions: P. falciparum luciferase growth in erythrocytes; series mostly up to 28.7 µM
In short: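 Two-generation (96 h, 37 C) exposure of P. falciparum carrying an integrated firefly luciferase reporter in erythrocytes, 0.1% parasitemia and 2% hematocrit final, Albumax-supplemented RPMI. Luminescence decrease measures growth inhibition.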
Potency means the concentration at half of the fitted maximal effect.

Compound | Potency
O=C(CN1CCCCC1)N/N=C/c1ccc(Cl)cc1 | inactive
COc1ccccc1CCC(=O)N1CCN(S(=O)(=O)c2cc(C(F)(F)F)ccc2Cl)CC1 | 11.2 µM (active)
O=S(=O)(Nc1cccc2ncccc12)c1cccs1 | 3.55 µM (active)
O=C(c1cccs1)N1N=C(c2ccccc2)CC1c1ccccc1O (configuration not stated) | 2.82 µM (active)
Cc1ccc(-c2nnc(N3CCOCC3)c3ccccc23)cc1S(=O)(=O)NCC1CCCO1 (configuration not stated) | 2.51 µM (active)
COc1ccccc1OCC(=O)Nc1nc2c(s1)CCCC2 | inactive
CC(=O)Nc1sc2c(c1-c1nc3ccccc3s1)CCN(C(C)C)C2 | 0.316 µM (active)
Cc1cccc(N/N=C(\C(N)=O)C2=NC(C)(C)Cc3ccccc32)c1 | 3.98 µM (active)
Cc1ccccc1C1=NC(C(F)(F)F)(C(F)(F)F)c2c(n(-c3ccc(F)cc3)c(=O)[nH]c2=O)N1 | 11.2 µM (active)
Cc1ccc(Nc2cc(C)nc3ccc(C)cc23)cc1 | 10 µM (active)
COc1cc(C(C)=O)ccc1OCC(O)CN1CCN(c2cc(C)cc(C)c2)CC1 (configuration not stated) | 14.1 µM (active)
CC1CCCCC1NC(=O)/C(C#N)=C/C=C/c1ccccc1[N+](=O)[O-] (configuration not stated) | 4.47 µM (active)
Cc1nn(CCCC(=O)NCc2ccco2)c(=O)c2nn(-c3ccccc3)c(C)c12 | 11.2 µM (active)
CCOc1ccc2c(c1)C(c1ccccc1)=NNC(c1ccccc1)=N2 | 10 µM (active)
COc1cccc(S(=O)(=O)NCc2ccc(C(=O)NCc3ccccn3)cc2)c1 | inactive
CCOc1ccc(/C=C/[N+](=O)[O-])c2ccccc12 | 15.8 µM (active)
CCCN1CCc2c(sc3nc(SCC)n(-c4ccc(OC)cc4)c(=O)c23)C1 | 0.316 µM (active)
O=C(O)c1nn(CCSc2ccccc2F)c(=O)c2ccccc12 | inactive
O=C(c1ccc2c(c1)N(Cc1cccc(Cl)c1)C(=O)c1ccccc1S2(=O)=O)N1CCN(c2ccccn2)CC1 | 2.82 µM (active)

Compound | Potency
O=C(OC[C@@H]1O[C@@](O)(COC(=O)c2cccnc2)[C@H](OC(=O)c2cccnc2)[C@H]1OC(=O)c1cccnc1)c1cccnc1 | 6.31 µM (active)
Oc1cccc2ccc(/C=C/c3ccccc3Br)nc12 | 2.24 µM (active)
COc1cc2cc(CN(CCc3ccccc3C)C(=S)NCCCN3CCOCC3)c(=O)[nH]c2cc1OC | 4.47 µM (active)
CCCN1CCN(CCCNC(=O)c2cc3c(s2)-c2c(C)cccc2OC3)CC1 | 12.6 µM (active)
CCN(CC)C(=O)COc1coc(CN2CCN(c3ccccc3)CC2)cc1=O | 7.94 µM (active)
COc1ccccc1OCC(=O)Nc1ccc(S(=O)(=O)N2CCCCCC2)cc1 | 12.6 µM (active)
O=C(CSc1nc2ccccc2c(=O)n1Cc1ccc(C(=O)NC2CC2)cc1)NCc1ccco1 | 7.08 µM (active)
CCOC(=O)c1c(C)sc2c1N(C(=O)CCl)c1cc(Cl)ccc1S2 | 2 µM (active)
CCN(CC)c1ccc(-c2sc(Nc3ccccc3)n[n+]2-c2ccc(F)cc2)cc1 | 12.6 µM (active)
C[C@@H]1CCC2[C@@H](C)[C@@H](O)O[C@@H]3O[C@@]4(C)CC[C@@H]1[C@@]23OO4 (some centres not stated) | 0.0251 µM (active)
Clc1ccccc1Cn1c(/C=C/c2ccco2)nc2ccccc21 | 11.2 µM (active)
COc1cccc([C@@H]2Oc3ccc(OC)cc3C(=O)[C@H]2O)c1 | 7.08 µM (active)
COc1ccc2cc3cc(C(=O)N(C)C4CCCCC4)oc3nc2c1 | 10 µM (active)
CCn1c(=O)cc(C(=O)OC)sc1=Nc1ccc(F)c(F)c1 | inactive
Cc1ccc(S(=O)(=O)N2CCN(C(=O)c3ccc(Br)o3)CC2)c(C)c1 | 6.31 µM (active)
CCOC(=O)C(C)Sc1cc(CS(=O)(=O)c2ccccc2)nc(-c2ccccc2)n1 (configuration not stated) | 12.6 µM (active)
CC(C)(C)Sc1ccc([N+](=O)[O-])cc1C(=O)Nc1ccncc1 | 2.51 µM (active)
COc1ccc(NC(=O)[C@H](Cc2c[nH]c3ccccc23)NC(=O)[C@@H]2Cc3ccccc3CN2)cc1 | 6.31 µM (active)
CC(C)(C)OC(=O)CNC(=O)c1[nH]cnc1C(=O)NC1CCN(C(=O)OC(C)(C)C)CC1 | 12.6 µM (active)

Compound | Potency
CC(Oc1ccc(F)cc1)C(=O)Nc1ccc2ccccc2c1 (configuration not stated) | inactive
CCOc1ccccc1NC(=O)NC1Cc2ccccc2C1 | 12.6 µM (active)
Cc1ccc(-c2nn(-c3ccccc3)cc2CC(=S)N2CCOCC2)cc1 | 12.6 µM (active)
N#Cc1cccc(NC(=O)Cn2c3[n+](c4ccc(C(F)(F)F)cc42)CCCCC3)c1 | 0.251 µM (active)
CCOc1ccccc1NC(=O)c1cc(S(=O)(=O)NCc2ccco2)ccc1F | 11.2 µM (active)
Cc1ccccc1NC1=NCC(c2ccc([N+](=O)[O-])cc2)S1 (configuration not stated) | 11.2 µM (active)
Cc1ccc(-n2c(SCC(=O)Nc3ncc(Cl)cc3Cl)nc3ccccc32)cc1 | 11.2 µM (active)
O=C(Cn1c(=O)sc2ccccc21)Nc1nc2c(s1)CCCC2 | inactive
Cc1cccc(NC(=O)[C@H](Cc2c[nH]c3ccccc23)NC(=O)[C@@H]2Cc3ccccc3CN2)c1 | 10 µM (active)
CCN1CCN(c2ccc(NC(=O)c3ccc([N+](=O)[O-])o3)cc2Cl)CC1 | 7.94 µM (active)
O=C1CN(C(=O)c2ccc(Cl)c(S(=O)(=O)N3CCc4ccccc43)c2)c2ccccc2N1 | 12.6 µM (active)
CC(=O)/C(C#N)=C1\NC(=O)C(Cc2ccc(C)c(C)c2)S1 (configuration not stated) | 11.2 µM (active)
CCN(CC)CCNC(=O)C1c2cc(OC)c(OC)cc2C(=O)N2CCc3ccccc3C12 (configuration not stated) | 2.24 µM (active)
COc1ccc(C(=O)/C(=C\c2ccco2)N2C=CC=CC2=C(C#N)C#N)cc1 | 15.8 µM (active)
COC(=O)c1ccc(NC(=O)C[n+]2ccccc2C)cc1 | 12.6 µM (active)
CCOC(=O)c1c(-c2ccc(-c3ccccc3)cc2)csc1NC(=O)c1cccc(N2C(=O)CCC2=O)c1 | 2.24 µM (active)
Cc1cccc(C)c1OCc1cc(C(=O)N(C)Cc2nc3ccccc3[nH]2)no1 | 14.1 µM (active)
CC(=O)Nc1ccc(OCc2cccc3ccccc23)cc1 | 7.94 µM (active)
O=S(=O)(NCC(O)c1ccccc1)c1cc(Cl)sc1Cl (configuration not stated) | inactive
